High-throughput results from PubChem BioAssay.
NPC1 prom act – qHTS Assay for NPC1 Promoter Activators; Huh7 NPC1 promoter luciferase reporter, 24 h; Potency, µM (highest dose often 9.22 µM), usual class: activators; 320,000 tested, 2.4% active; note: nearly all actives have a fitted effect of over 60% in size
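Stably transfected Huh7 (NPC1 promoter→luciferase), 1500 cells/well in Opti-MEM + 10% FBS, 2 h settle, then compound 24 h at 37 °C. Luminescence after 10 min with Amplite reagent.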
Rab9 promoter act – qHTS Assay for Rab9 Promoter Activators. Potency, µM (titrated, usually from 9.22 µM), actives largely listed as activators. Huh7 Rab9 promoter-luciferase reporter, luminescence, 24 h. 320,000 tested, 2.8% active. AID 485297, 2010; note: nearly all actives have a fitted effect of over 60% in size
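Huh7 cells stably carrying Rab9 promoter–luciferase reporter, plated 1500 cells/well, compound added after 2 h and incubated 24 h at 37 °C; luciferase luminescence then read after 10 min with detection reagent.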
p53 reactivation – qHTS assay for re-activators of p53 using a Luc reporter; H1299 p53-A138V BP100-luciferase reporter, luminescence, 24 h; Potency, µM (series often up to 92.2 µM), actives largely listed as activators; 320,000 tested, 0.063% active; AID 504706, 2011; note: nearly all actives have a fitted effect of over 45% in size
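p53-null H1299 cells stably carrying temperature-sensitive p53-A138V and a BP100-luciferase reporter were pinned with compounds (4-point, 1:5 series) and held 24 hrs at 37 deg C. Luminescence was read 10 min after detection reagent.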
FLuc modulator – qHTS profiling assay for firefly luciferase inhibitor/activator using purifed enzyme and Km concentrations of substrates (counterscreen for miR-21 project); Luciferin 4-monooxygenase (Photinus pyralis), P08659; purified FLuc, Km substrates, luminescence inhibition; Potency, µM (titrated, usually from 57.5 µM), actives largely listed as inhibitors; 360,000 tested, 6.9% active; AID 588342, 2011; note: nearly all actives have a fitted effect of over 55% in size
Target sequence (P08659 whole entry, looked up): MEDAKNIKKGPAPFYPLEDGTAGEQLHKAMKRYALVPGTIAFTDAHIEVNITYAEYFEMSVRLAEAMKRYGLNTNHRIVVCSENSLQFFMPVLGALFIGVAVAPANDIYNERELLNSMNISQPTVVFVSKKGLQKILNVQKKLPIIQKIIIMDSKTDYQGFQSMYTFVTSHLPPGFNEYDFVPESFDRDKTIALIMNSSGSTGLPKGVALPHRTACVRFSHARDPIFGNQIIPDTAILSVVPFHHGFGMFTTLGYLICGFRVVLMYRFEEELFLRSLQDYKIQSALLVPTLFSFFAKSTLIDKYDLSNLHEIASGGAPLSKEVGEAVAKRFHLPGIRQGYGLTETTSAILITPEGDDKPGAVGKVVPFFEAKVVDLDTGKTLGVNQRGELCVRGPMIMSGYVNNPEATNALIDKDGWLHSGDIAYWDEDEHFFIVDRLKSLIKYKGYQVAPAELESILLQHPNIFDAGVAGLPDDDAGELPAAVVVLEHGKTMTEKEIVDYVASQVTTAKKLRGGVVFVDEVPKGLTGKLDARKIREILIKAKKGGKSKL
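Purified P. pyralis luciferase (10nM final) with 10uM D-luciferin and 10uM ATP (Km levels) in 50mM Tris acetate pH 7.5, 10mM Mg acetate, 0.01% Tween-20, 0.05% BSA; qHTS 6-point titration, ~60 µM downward; luminescence read.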
SMN2 splice enh – qHTS Assay for Enhancers of SMN2 Splice Variant Expression. HEK293 SMN2-luciferase splicing reporter, luminescence, 30-36 h. Potency, µM (highest dose often 46.1 µM), actives largely listed as activators. 210,000 tested, 2.8% active; note: nearly all actives have a fitted effect of over 55% in size
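qHTS luciferase splicing reporter: luminescence rises when SMN2 exon 7 is included in transfected HEK293 cells. Compound exposure lasted 30-36 h at 37C, with 4.5 mM final sodium butyrate as control, followed by a ONE-Glo read.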
ELG1 genotox – qHTS screen for small molecules that induce genotoxicity in human embryonic kidney (HEK293T) cells expressing luciferase-tagged ELG1 | Potency, µM (series often up to 46 µM), most hits filed as activators | 330,000 tested, 1.3% active | HEK293T ELG1-luciferase reporter, luminescence, 16 h; note: nearly all actives have a fitted effect of over 60% in size
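Step 1: seed 2,000 HEK293T ELG1-luciferase cells per well. Step 2: add compound or DMSO, incubate 16 hr at 37 °C. Step 3: ONE-Glo, 30 min at room temperature, read luminescence.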
Each line names hits and unclear results; the compound was inactive in the other large screens. An excerpt weighted towards active compounds, which were near 7.4% of everything screened. Calls come from the whole dose curve; as a rule, active = well fitted curve in the direction sought with a large enough effect; inconclusive = small, poorly fitted or top-dose-only effect, or another doubt; inactive = no such curve, though single readings can be large; an effect the other way counts as inactive or inconclusive.

Cc1ccc2nc(SCC(=O)Nc3nnc(SCC(N)=O)s3)[nH]c2c1	FLuc modulator 17µM
O=C(Nc1ccccc1C(=O)N1CCOCC1)c1noc2c1CCCC2	none
CCCOC(=O)C1=C(C)N(C)C(=O)NC1c1cc2c(cc1Br)OCO2 (centres undefined)	none (no result: p53 reactivation, SMN2 splice enh)
Cn1nc(C(F)(F)F)c2cc(C(=O)Nc3ccc(F)cc3)sc21	none (no result: SMN2 splice enh)
Cc1ccc(-c2cnn3c(N4CCOCC4)cc(C)nc23)cc1	FLuc modulator 0.48µM, ELG1 genotox inconclusive (no result: SMN2 splice enh)
Cn1cc(S(=O)(=O)N2CCCCCC2)cc1C(=O)NCc1ccc(Cl)cc1	none (no result: NPC1 prom act, Rab9 promoter act, p53 reactivation, SMN2 splice enh, ELG1 genotox)
CC(=O)c1ccc(NC(=O)c2noc3c2CCC3)cc1	NPC1 prom act 0.794µM, Rab9 promoter act inconclusive, FLuc modulator 12µM, SMN2 splice enh inconclusive
Cc1ccc2nc(N/C(=N/S(=O)(=O)c3ccc(F)cc3)c3ccccc3)sc2c1	Rab9 promoter act inconclusive, FLuc modulator 8.49µM, SMN2 splice enh inconclusive
Oc1cc2c(cc1O)C1c3ccc(O)c(O)c3OCC1(O)C2 (centres undefined)	FLuc modulator 8.49µM
Cc1[nH]c(-c2ccc3c(c2)OCO3)nc1C(=O)O	FLuc modulator inconclusive
CC(=O)c1ccc(NC(=O)Cn2cc(S(=O)(=O)Cc3cccc(Cl)c3)c3ccccc32)cc1	none (no result: NPC1 prom act, Rab9 promoter act, p53 reactivation, SMN2 splice enh, ELG1 genotox)
CN(CC(=O)Nc1ncn[nH]1)S(=O)(=O)c1ccc(Cl)cc1	none (no result: SMN2 splice enh)
CCOC(=O)C1CCN(C2=NC(=O)/C(=C/c3ccccc3OC)S2)CC1	FLuc modulator inconclusive (no result: SMN2 splice enh)
O=C(Nc1nnc(-c2cccs2)o1)c1cccc(Oc2ccccc2)c1	p53 reactivation inconclusive
O=C(N/N=C/c1cccc(Cl)c1)C1CCCC1	FLuc modulator inconclusive, ELG1 genotox inconclusive (no result: SMN2 splice enh)
Cc1ccccc1CSc1nc2cccnc2n1Cc1ccc(C(=O)NCCc2cccs2)cc1	FLuc modulator 5.4µM (no result: NPC1 prom act, Rab9 promoter act, p53 reactivation, SMN2 splice enh, ELG1 genotox)
O=C(Nn1c(SCc2cccc([N+](=O)[O-])c2)nc2ccccc2c1=O)c1ccccc1	p53 reactivation inconclusive, FLuc modulator inconclusive, SMN2 splice enh inconclusive
COc1cccc(NC(=O)C2COc3ccccc3O2)c1 (centres undefined)	NPC1 prom act inconclusive, FLuc modulator 27µM, ELG1 genotox inconclusive (no result: SMN2 splice enh)
O=C(Nc1cccc(CNCCc2c[nH]c3ccccc23)c1)c1ccccc1Cl	none (no result: SMN2 splice enh)
O=C1C(c2ccncc2)=C(O)c2ccccc21	NPC1 prom act 0.71µM, Rab9 promoter act 4.5µM, FLuc modulator 2.1µM, SMN2 splice enh 3.2µM, ELG1 genotox inconclusive
Cc1c(/C=N/NC(=O)c2ccc(O)cc2)c2ccccn2c1C(=O)c1ccc(F)cc1	FLuc modulator inconclusive
O=C(Nc1ccsc1C(=O)O)c1cccc(C(F)(F)F)c1	NPC1 prom act 3.2µM, Rab9 promoter act inconclusive, p53 reactivation inconclusive, FLuc modulator 9.5µM, ELG1 genotox 16µM (no result: SMN2 splice enh)
Cc1ccc(Cl)cc1NC(=O)c1cc(CN2CCCC2)on1	none (no result: NPC1 prom act, Rab9 promoter act, p53 reactivation, SMN2 splice enh, ELG1 genotox)
Cc1cc(S(=O)(=O)N2CCCC(N(C)CCc3ccccn3)C2)c(C)cc1Cl (centres undefined)	none (no result: SMN2 splice enh)
CN(C)CCNC(=S)Nc1ccc(-c2nc3ccccc3[nH]2)cc1	NPC1 prom act 2.2µM, Rab9 promoter act 1.6µM, p53 reactivation inconclusive, FLuc modulator 9.5µM, SMN2 splice enh 11µM
Cc1nc2scc(-c3cccs3)c2c(=O)[nH]1	none
COc1ccc(OC)c(CNC(=O)C2CCC(=O)N2C(C)C)c1 (centres undefined)	none (no result: SMN2 splice enh)
Cc1ccc(NC(=O)c2ccccc2)s1	NPC1 prom act 0.71µM, Rab9 promoter act 0.63µM, FLuc modulator 2.7µM, SMN2 splice enh 2µM, ELG1 genotox inconclusive
COc1ccccc1/C=C1\SC(N2CCC(C)CC2)=NC1=O	FLuc modulator 12µM, ELG1 genotox inconclusive (no result: SMN2 splice enh)
Cc1cc(C(=O)COc2ncnc3sccc23)c(C)n1C	NPC1 prom act inconclusive, Rab9 promoter act inconclusive, p53 reactivation inconclusive, FLuc modulator 16.9µM, SMN2 splice enh 11.2µM, ELG1 genotox 18.4µM
